Assay results as given in PubChem BioAssay (NCI).
This is part of a sample that, as a whole, favours compounds with a hit. Of some 83,000 tested, about 20% had one in any assay.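 The test compound was applied at a single concentration to cells in 96-well plates for 48 hours, and percent growth was recorded.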 Active and inactive are the calls of the source. How the source made its calls: active means growth percent below 10; inactive means the rest.

What was measured:
Assay in all cases: NCI-60 one-dose screen, 48 h (100 = growth as untreated, 0 = no growth, -100 = all killed)
Conditions in all cases: 10 µM unless noted
HCT-15 colon = test system: HCT-15 colon
HT29 colon = test system: HT29 colon
SNB-75 CNS = test system: SNB-75 CNS
SNB-19 CNS = test system: SNB-19 CNS
U251 CNS = test system: U251 CNS
PC-3 prostate = test system: PC-3 prostate
SK-MEL-5 melanoma = test system: SK-MEL-5 melanoma
UACC-62 melanoma = test system: UACC-62 melanoma
LOX IMVI melanoma = test system: LOX IMVI melanoma
SK-MEL-28 melanoma = test system: SK-MEL-28 melanoma

Measured: growth

Cc1cccc2nc3c(n12)C(=O)C(=O)c1ccccc1-3
inactive: HCT-15 colon 40.8% | HT29 colon 78% | SNB-75 CNS 136% | SNB-19 CNS 61.3% | U251 CNS 43% | PC-3 prostate 40.2% | SK-MEL-5 melanoma 30.2% | SK-MEL-28 melanoma 85.7%
active: UACC-62 melanoma -57.4% | LOX IMVI melanoma 6.44%

COc1ccc(-c2cc(-c3nnc(SCC(=O)Nc4ccc(/C(C)=N\O)cc4)o3)c3ccccc3n2)cc1
inactive: HCT-15 colon 100% | HT29 colon 101% | SNB-75 CNS 98.3% | SNB-19 CNS 90.8% | U251 CNS 101% | PC-3 prostate 100% | SK-MEL-5 melanoma 99.2% | UACC-62 melanoma 106% | LOX IMVI melanoma 97.7% | SK-MEL-28 melanoma 114%

Cc1cnc(SCc2ccc(Cl)cc2)[nH]c1=S
inactive: HCT-15 colon 101% | HT29 colon 82.9% | SNB-75 CNS 85.2% | SNB-19 CNS 98.2% | U251 CNS 96.3% | PC-3 prostate 104% | SK-MEL-5 melanoma 96.9% | UACC-62 melanoma 99.4% | LOX IMVI melanoma 101% | SK-MEL-28 melanoma 98.9%

Clc1ccc2c(NCCCNC3CCCCC3)ccnc2c1
inactive: HCT-15 colon 84.8% | HT29 colon 48.1% | SNB-75 CNS 89.8% | SNB-19 CNS 110% | U251 CNS 93.8% | PC-3 prostate 87.3% | SK-MEL-5 melanoma 99.9% | UACC-62 melanoma 111% | LOX IMVI melanoma 96.7% | SK-MEL-28 melanoma 116%

COc1ccc(C2=NN(c3ccc(S(N)(=O)=O)cc3)C(c3ccc(Cl)cc3)C2)c(O)c1 (stereo not given)
inactive: HCT-15 colon 52.7% | HT29 colon 49.9% | SNB-75 CNS 70.1% | SNB-19 CNS 85.3% | U251 CNS 57.7% | PC-3 prostate 27.7% | SK-MEL-5 melanoma 75.4% | UACC-62 melanoma 52.9% | LOX IMVI melanoma 77.2% | SK-MEL-28 melanoma 74.9%

COc1cc(C2=NNC(c3ccc(N(C)C)cc3)C2)cc(OC)c1OC (stereo not given)
inactive: HCT-15 colon 30.9% | SNB-75 CNS 37.8% | U251 CNS 28.8% | PC-3 prostate 29.3% | UACC-62 melanoma 40.8% | LOX IMVI melanoma 49.4% | SK-MEL-28 melanoma 79.4%
active: HT29 colon 6.34% | SNB-19 CNS 8.5% | SK-MEL-5 melanoma -4.54%

COc1cc(/C=C/C(=O)/C=C/c2cc3ccc(Cl)cc3n(Cc3ccccc3)c2=O)ccc1O
active: HCT-15 colon -46.1% | HT29 colon -46.5% | U251 CNS -64.7% | PC-3 prostate -2.36% | SK-MEL-5 melanoma -80.5% | UACC-62 melanoma -56% | LOX IMVI melanoma -90% | SK-MEL-28 melanoma 3.48%
inactive: SNB-75 CNS 63.3% | SNB-19 CNS 13.3%

COc1ccc(OCC(=O)OC(C)C)cc1
inactive: HCT-15 colon 98.4% | HT29 colon 101% | SNB-75 CNS 85% | SNB-19 CNS 99.2% | U251 CNS 104% | PC-3 prostate 103% | SK-MEL-5 melanoma 96.4% | UACC-62 melanoma 96.6% | LOX IMVI melanoma 87.2% | SK-MEL-28 melanoma 102%

CCOCCc1c(O)nc(SC)[nH]c1=O
inactive: HCT-15 colon 98.2% | HT29 colon 101% | SNB-75 CNS 78.7% | SNB-19 CNS 95.9% | U251 CNS 103% | PC-3 prostate 91.1% | SK-MEL-5 melanoma 103% | UACC-62 melanoma 98.1% | LOX IMVI melanoma 105% | SK-MEL-28 melanoma 99.2%

C=CCn1c(CN2CCN(c3cc4c(cc3F)c(=O)c(C(=O)O)cn4C3CC3)CC2)n[nH]c1=S
inactive: HCT-15 colon 103% | HT29 colon 90.5% | SNB-75 CNS 99.8% | SNB-19 CNS 107% | U251 CNS 103% | PC-3 prostate 101% | SK-MEL-5 melanoma 106% | UACC-62 melanoma 99.9% | LOX IMVI melanoma 81.8% | SK-MEL-28 melanoma 97.2%

C#C[C@@]1(O)[C@@H](CO)O[C@@H](n2cc(Br)c3c(N)ncnc32)[C@@H]1O
active: HCT-15 colon 2.93% | HT29 colon 3.26% | SNB-75 CNS -36.2% | SNB-19 CNS 2.58% | U251 CNS -12.4% | PC-3 prostate -2.77% | SK-MEL-5 melanoma 4.89% | LOX IMVI melanoma -56.8%
inactive: UACC-62 melanoma 15.1% | SK-MEL-28 melanoma 58.2%

COC1=CC=CC2(OC)C3(O)CCCc4cccc(c43)N3C(=O)COC132 (stereo not given)
inactive: HCT-15 colon 103% | HT29 colon 97.2% | SNB-75 CNS 84.2% | SNB-19 CNS 101% | U251 CNS 97.3% | PC-3 prostate 95.4% | SK-MEL-5 melanoma 104% | UACC-62 melanoma 92% | LOX IMVI melanoma 97.7% | SK-MEL-28 melanoma 111%

C=CCn1c(SCC(=O)Nc2ccc(C(=O)/C=C/c3cc(OC)c(OC)c(OC)c3)cc2)nnc1-c1ccccc1
inactive: HCT-15 colon 61.1% | HT29 colon 49.1% | SNB-75 CNS 95.2% | SNB-19 CNS 86% | U251 CNS 64.4% | PC-3 prostate 94.1% | SK-MEL-5 melanoma 77.3% | UACC-62 melanoma 84.6% | LOX IMVI melanoma 68.7% | SK-MEL-28 melanoma 110%

COc1cc(/C=C/CO)cc(OC)c1O[C@@H]1O[C@H](CO)[C@@H](O)[C@H](O)[C@H]1O
inactive: HCT-15 colon 101% | HT29 colon 100% | SNB-75 CNS 94.9% | SNB-19 CNS 97.2% | U251 CNS 96.1% | PC-3 prostate 95.1% | SK-MEL-5 melanoma 98.9% | UACC-62 melanoma 100% | LOX IMVI melanoma 96.1% | SK-MEL-28 melanoma 105%

N#Cc1ccc(N2Cc3cc(Cl)ccc3OC3=C2C(=O)N(Cc2ccccc2)C3=O)cc1
inactive: SNB-75 CNS 29.9% | SNB-19 CNS 69.1% | PC-3 prostate 21.9%
active: HCT-15 colon -44.9% | HT29 colon -47.3% | U251 CNS -31.7% | SK-MEL-5 melanoma -31.5% | UACC-62 melanoma -35.5% | LOX IMVI melanoma -91.6% | SK-MEL-28 melanoma -44.4%

CCOCc1cc(C(C)(C)C)ccc1O
inactive: HCT-15 colon 104% | HT29 colon 94.6% | SNB-75 CNS 87.4% | SNB-19 CNS 98.3% | U251 CNS 94% | PC-3 prostate 93.7% | SK-MEL-5 melanoma 99.5% | UACC-62 melanoma 94.4% | LOX IMVI melanoma 96.5% | SK-MEL-28 melanoma 106%

O=C(O)c1cn(C2CC2)c2cc(N3CCN(C(=O)CSc4nnc(-c5ccc(Cl)cc5)n4-c4ccccc4)CC3)c(F)cc2c1=O
inactive: HCT-15 colon 104% | HT29 colon 97.2% | SNB-75 CNS 95.8% | SNB-19 CNS 91.3% | U251 CNS 101% | PC-3 prostate 93.7% | SK-MEL-5 melanoma 98.8% | UACC-62 melanoma 91.3% | LOX IMVI melanoma 72.3% | SK-MEL-28 melanoma 109%

COc1ccc(-n2cc(-c3ccc(Cl)c(Cl)c3)[nH]c2=O)cc1OC
inactive: HCT-15 colon 93.4% | HT29 colon 97.2% | SNB-75 CNS 91.8% | SNB-19 CNS 90.9% | U251 CNS 91.7% | PC-3 prostate 93.2% | SK-MEL-5 melanoma 104% | UACC-62 melanoma 87.5% | LOX IMVI melanoma 96.3% | SK-MEL-28 melanoma 103%

CCOC(=O)c1c(C(F)(F)F)n([O-])c2ccc(Cl)cc2[n+]1=O
active: HCT-15 colon -60.2% | HT29 colon -43.2% | SNB-75 CNS -52.2% | U251 CNS -87.7% | PC-3 prostate -85.7% | SK-MEL-5 melanoma -93.2% | UACC-62 melanoma -18.1% | LOX IMVI melanoma -86.8% | SK-MEL-28 melanoma -32.8%
inactive: SNB-19 CNS 32.4%

NC(N)=NC(N)=Nc1cc2ccccc2c2ccccc12
inactive: HCT-15 colon 57.8% | HT29 colon 12.6% | SNB-75 CNS 57.7% | SNB-19 CNS 35.8% | U251 CNS 33.8% | PC-3 prostate 24.4% | SK-MEL-5 melanoma 45.6% | UACC-62 melanoma 43.6% | LOX IMVI melanoma 16.5% | SK-MEL-28 melanoma 55.9%

O=c1c2ccccc2n(CC(O)CN2CCCC2)c2c(Br)cccc12 (stereo not given)
inactive: HCT-15 colon 103% | HT29 colon 103% | SNB-75 CNS 79% | SNB-19 CNS 84.7% | U251 CNS 98.8% | PC-3 prostate 95.9% | SK-MEL-5 melanoma 96.8% | UACC-62 melanoma 119% | LOX IMVI melanoma 96.6% | SK-MEL-28 melanoma 96.9%

CN(CCC#N)C(=O)Nc1ccccc1
inactive: HCT-15 colon 104% | HT29 colon 94.6% | SNB-75 CNS 99.2% | SNB-19 CNS 109% | U251 CNS 102% | PC-3 prostate 99.5% | SK-MEL-5 melanoma 110% | UACC-62 melanoma 101% | LOX IMVI melanoma 96.2% | SK-MEL-28 melanoma 112%

COc1cc(C2CC(c3ccc(Nc4nc(NCCO)nc(NCCO)n4)cc3)=NN2c2cc(Cl)cc(Cl)c2)cc(OC)c1OC (stereo not given)
inactive: HCT-15 colon 16.3% | SNB-19 CNS 17.4%
active: HT29 colon -47% | SNB-75 CNS -14.6% | U251 CNS -36.2% | PC-3 prostate -42.1% | SK-MEL-5 melanoma -45.8% | UACC-62 melanoma 2.21% | LOX IMVI melanoma -60.2% | SK-MEL-28 melanoma -70%

CCCn1cc(/C=N\N=C2\C(=O)Nc3ccc(C)cc32)c2ccccc21
inactive: HCT-15 colon 23% | HT29 colon 17.1% | SNB-75 CNS 85.6% | SNB-19 CNS 63.3% | U251 CNS 40% | PC-3 prostate 18% | SK-MEL-5 melanoma 49.1% | UACC-62 melanoma 40.4% | SK-MEL-28 melanoma 59.4%
active: LOX IMVI melanoma 4.42%

C(=C\c1cn(-c2ccccc2)nc1-c1ccccc1)/c1nnc(-c2c[nH]c3ccccc23)o1
inactive: HCT-15 colon 69% | HT29 colon 39.7% | SNB-75 CNS 17.6% | SNB-19 CNS 60.5% | U251 CNS 20.9% | PC-3 prostate 26% | SK-MEL-5 melanoma 59.4% | UACC-62 melanoma 95.4% | LOX IMVI melanoma 47.6% | SK-MEL-28 melanoma 53.2%

CC1CCN(CCCCCOc2ccc3oc4cc(Cl)ccc4c(=O)c3c2)CC1
inactive: SNB-75 CNS 74.7% | SNB-19 CNS 80.9% | U251 CNS 54.3% | PC-3 prostate 64.3% | SK-MEL-28 melanoma 57.5%
active: HCT-15 colon -16.9% | HT29 colon 5.89% | SK-MEL-5 melanoma -72.2% | UACC-62 melanoma -51% | LOX IMVI melanoma -25.6%

CCOC(=O)c1c(C)nc2c(c1N)/C(=C/c1cccs1)C(=O)N2c1ccc(OC)cc1
inactive: HCT-15 colon 72.8% | HT29 colon 51.3% | SNB-75 CNS 30.6% | SNB-19 CNS 42.2% | U251 CNS 12.4% | PC-3 prostate 35% | SK-MEL-5 melanoma 45.7% | UACC-62 melanoma 38.3% | LOX IMVI melanoma 37.6% | SK-MEL-28 melanoma 37%
